Structures are written as SMILES. Records with an inconclusive call do not appear. Entries that show only a call come without a potency. Activity calls are given as the source filed them. Calls come from the whole dose curve; as a rule, active = well fitted activation curve with a large enough effect; inconclusive = small, poorly fitted or top-dose-only effect; inactive = no such curve, though single readings can be large or run the other way.
Potency is the fitted concentration of half-maximal effect.

This assay in a line: qHTS assay for re-activators of p53 using a Luc reporter: Hit Validation with no p53 Expressed. Particulars: p53-null cells, luciferase reporter counter-screen; series mostly up to 46.1 µM. In a few lines: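 Counter-screen of primary hits in a cell line not transfected with p53, in Opti-MEM with 10% FBS; compounds at several concentrations (10 mM stock, 1:5; top 46.1 µM in well), 24 h at 37 deg C, 5% CO2. Luminescence read after 10 min with Amplite reagent.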
On the technique in general: In qHTS, concentration-response curves come from the screen itself.
Turning to `CCOC(=O)c1c(C)nc(-c2ccccc2)nc1NC(=O)CC`, the Potency result is “inactive”.

Take `O=c1oc2ccccc2cc1-c1cn(-c2ccccc2)c(=S)[nH]1`: the Potency entry is “inactive”.

For the compound `c1ccc(-c2cn3nc(-c4ccccc4)cnc3n2)cc1`, the Potency result was “inactive”.

`CS(=O)(=O)n1nc(-c2ccccc2)nc1NCc1ccco1`: the Potency result was “inactive”.

For the compound `Cc1cccc2nc(CNc3ccc(F)cc3)cn12`, the Potency result was “inactive”.

On to `COc1cccc(-c2cn3nc4c(nc3n2)CCCC4)c1`, for which the Potency result was “inactive”.

As to `CC1CCN(C(=O)c2cc(-c3ccccc3O)on2)CC1`, the Potency result is “inactive”.

Consider `Cc1ccc2c(c1)CCCN2C(=O)Nc1ccc2c(c1)OCO2`, for which the Potency entry is “inactive”.

Consider `Cc1ccc(C(=O)Nc2ncc3c(n2)CC(c2ccco2)CC3=O)cc1` (centres undefined), for which the Potency result was “inactive”.

Consider `CC(C)c1ccc(OCC(=O)NC(C)c2ccccc2)cc1` (centres undefined), for which the Potency entry was “inactive”.

Turning to `Cc1ccc(C)n1-c1sc2c(c1C(=O)O)CCCC2`, the Potency result was “inactive”.

Consider `CCn1c(=O)c2ccccc2n(Cc2ccccc2C)c1=O`, for which the Potency entry was “inactive”.

Consider `O=C(CSc1nnc(-c2ccc(O)cc2)o1)N1CCOCC1`, for which the Potency result is “inactive”.

For the compound `Cc1ccc(C2C(C#N)=C(N)Oc3cc4c(cc32)OCO4)cc1` (centres undefined), the Potency result was “inactive”.

In the case of `Clc1ccc(OCc2nc(-c3ccncc3)no2)c(Cl)c1`, the Potency result is “inactive”.

Take `CN(CC(=O)Nc1ccc(Cl)c(Cl)c1)C(=O)C1CCCC1`: the Potency entry was “inactive”.

In the case of `C/C(=N\NC(=O)c1cc(C)nc2ccccc12)c1ccccn1`, the Potency entry is “inactive”.

In the case of `Cc1ccc(S(=O)(=O)NCC(=O)NCC(=O)N2CCC(C)CC2)cc1`, the Potency entry was “inactive”.

Take `COCCSc1ccccc1C(=O)Nc1cc(C)ccn1`: the Potency entry is “inactive”.

Regarding `O=C(OCC(=O)N1CCc2ccccc21)c1ccccc1[N+](=O)[O-]`, the Potency result was “inactive”.

Turning to `Cc1csc(SCC(=O)Nc2ccc(C)c(F)c2)n1`, the Potency result is “inactive”.

Turning to `CCOc1ccc(-c2nnc(SCC(=O)N3CCNC3=O)o2)cc1`, the Potency result is “inactive”.

Consider `CN(C)c1cccc(C(=O)NNC(=O)CN2C(=O)C3CC=CCC3C2=O)c1` (centres undefined), for which the Potency entry was “inactive”.

For `Cc1cc(C(F)(F)F)c(C#N)c(SCC(=O)Nc2nc3ccccc3s2)n1`, the Potency was 116 nM (active).

In the case of `CCOc1ccc2c(c1)C(C)=CC(C)(C)N2S(=O)(=O)c1ccc(NC(C)=O)cc1`, the Potency result was “inactive”.

As to `c1ccc(Oc2cc(-n3cncn3)ncn2)cc1`, the Potency entry was “inactive”.

As to `O=C(Nc1ccc(OC(F)(F)F)cc1)c1cnc2n(c1=O)CCS2`, the Potency entry was “inactive”.

As to `CCOc1cccc(-c2c(C(=O)N/N=C(\C)c3ccccn3)nnn2-c2nonc2N)c1`, the Potency result was “inactive”.

For `NNc1nc(NCc2ccccc2)nc(N2CCOCC2)n1`, the Potency result was “inactive”.

Regarding `CCOC(=O)c1cc(-c2ccccc2)sc1NC(=O)CC`, the Potency entry is “inactive”.

As to `Cc1ccc(OCC(=O)Nc2ccc(Cl)cc2)c([N+](=O)[O-])n1`, the Potency result is “inactive”.

With `Cc1sc2nc(CSC(C)C(=O)Nc3ccccn3)[nH]c(=O)c2c1C` (centres undefined), the Potency result was “inactive”.

For `CN1CCN(C2=C(Cl)C(=O)N(Cc3ccccc3)C2=O)CC1`, the Potency result is “inactive”.

For `O=C1CCCC(O)=C1N=Nc1ccc2c(c1)OCO2`, the Potency result was “inactive”.

Turning to `C=CCn1c(SCC(=O)Nc2ccc(-c3nc4ccc(C)cc4s3)cc2)nnc1-c1ccccc1`, the Potency entry is “inactive”.

Regarding `CC(C)(C)OC(=O)N1CCC(C(=O)Nc2ccc3c(c2)CCC3)CC1`, the Potency entry was “inactive”.

Consider `Cc1ccc(OCCN2CCOCC2)cc1C`, for which the Potency entry was “inactive”.

For `Cc1ccc(C(=O)c2c3ccc([N+](=O)[O-])cc3[n+]([O-])n2CCCN)cc1`, the Potency result was “inactive”.

On to `Cc1ccccc1-c1noc(N)c1C#N`, for which the Potency result is “inactive”.

(Values after PubChem BioAssay AID624331 (National Center for Advancing Translational Sciences (NCATS), 2012).)
